A word on the AC50: it is the concentration giving half of the maximal activity seen.

This note sets out measurements from PubChem BioAssay (EPA / NIEHS).

The source made the active and inactive calls. How the source made its calls: active means hit-call score of the fitted dose curve at least 0.9, where 1 is the maximum; inactive means score below 0.9.

Assay [1] deals with Transcription factor E2F1 (Homo sapiens) (UniProt Q01094). Kind of assay: ATG_E2F_CIS: Attagene CIS-FACTORIAL HepG2 Assay for human E2F Transcription Factor 1 (AID 2282935). As to conditions: HepG2 Attagene cis-reporter, E2F reporter RNA transcripts; actives raise or lower the signal. The procedure, abridged:
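Multiplexed cis-reporter assay: HepG2, transient transfection, 24 h dosing, mRNA quantitation by labeled RT-PCR and CE.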

A short description of assay [2]: ATG_E_Box_CIS: Attagene CIS-FACTORIAL HepG2 Assay for human Enhancer Box (E-box) (AID 2282936). As to conditions: HepG2 E-box cis-reporter transcription, actives raise or lower the signal. The essentials:
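Multiplexed CIS reporter system in transiently transfected HepG2 cells measures native transcription factor activity. Reporter RNA after 24 h exposure is profiled by RT-PCR-capillary electrophoresis.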

Assay [3] can be described thus: ATG_M_61_CIS: Attagene CIS-FACTORIAL HepG2 Assay for M61 Transcription Factor (Internal Marker) (AID 2282937). As to conditions: HepG2 Attagene CIS-FACTORIAL M61 internal marker reporter; actives raise or lower the signal. The procedure, abridged:
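Transfect HepG2 with MRTUs; dose 24 h; isolate RNA; reverse-transcribe with DNase I treatment; PCR-amplify, FAM-label and cut with HpaI for 2 h at 37 C; resolve by CE. Bidirectional fitting against DMSO.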

Assay [4] is described as follows: ATG_EGR_CIS: Attagene CIS-FACTORIAL HepG2 Assay for human Early Growth Response 1 (EGR1) (AID 2282938). The note with it: HepG2 Attagene CIS-FACTORIAL EGR reporter mRNA; actives raise or lower the signal. The essentials:
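After a 24 h treatment of transiently transfected HepG2 cells, total RNA was reverse-transcribed and reporter sequences PCR-amplified, labelled and run on capillary electrophoresis. Reporters sit under cis-regulatory promoters sensing endogenous factors.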

Assay [5] is described as follows: ATG_M_19_CIS: Attagene CIS-FACTORIAL HepG2 Assay for M19 Transcription Factor (Internal Marker) (AID 2282939). The note with it: HepG2 Attagene CIS-FACTORIAL M19 internal marker reporter; actives raise or lower the signal. The essentials: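 Following a 24 h exposure, RNA from transfected HepG2 cells was reverse-transcribed, PCR-amplified with reporter-specific primers, end-labelled with 6-FAM and HpaI-digested before capillary separation. Values represent gain or loss versus DMSO.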

Assay [6] can be described thus: ATG_ERE_CIS: Attagene CIS-FACTORIAL HepG2 Assay for Estrogen Response Element (ERE) (AID 2282940). As to conditions: HepG2 ERE cis-reporter, Attagene RNA transcript; actives raise or lower the signal. The essentials: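 HepG2, transient cis-reporter units, 24 h exposure. RNA isolated, oligo(dT) RT, reporter-specific PCR, FAM extension, HpaI cut, CE detection. Gain/loss-of-signal vs DMSO.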

Assay [7] in a line: ATG_Ets_CIS: Attagene CIS-FACTORIAL HepG2 Assay for human Erythroblast Transformation Specific (ETS) (AID 2282941). As to conditions: HepG2 ETS cis-reporter transcription, actives raise or lower the signal. The procedure, abridged:
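Human HepG2 hepatoma cells were transiently transfected with promoter-driven reporter constructs and treated for 24 hours. Reporter transcripts were quantified by RT-PCR with fluorescent primer extension; bidirectional curve fitting used DMSO as reference.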

The target in assay [8] is Hepatocyte nuclear factor 3-beta (Homo sapiens) (UniProt Q9Y261). Kind of assay: ATG_FoxA2_CIS: Attagene CIS-FACTORIAL HepG2 Assay for human Forkhead box A2 (FOXA2) (AID 2282942). As to conditions: HepG2 cis-reporter transcription factor activity, 24 h; actives raise or lower the signal. The essentials:
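24 h dosing of HepG2 bearing cis-reporter constructs; mRNA readout by RT-PCR/CE fluorescence; bidirectional fit, DMSO baseline.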

A short description of assay [9]: ATG_FoxO_CIS: Attagene CIS-FACTORIAL HepG2 Assay for human Forkhead box O (FoxO) (AID 2282943). As to conditions: HepG2 Attagene cis-reporter, FoxO element, mRNA; actives raise or lower the signal. The procedure, abridged: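 24 h chemical exposure, HepG2 with transient cis-MRTU transfection. RNA extraction, oligo(dT) RT, reporter-specific PCR, primer-extension labelling, HpaI digestion, CE fragment analysis; bidirectional fit, DMSO baseline.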

Assay [10] is described as follows: ATG_GATA_CIS: Attagene CIS-FACTORIAL HepG2 Assay for human GATA Binding Protein (AID 2282944). As to conditions: HepG2 GATA cis-element reporter, Attagene multiplex mRNA; actives raise or lower the signal. The procedure, abridged:
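DMSO serves as negative control and baseline for bidirectional fitting of reporter mRNA changes. HepG2 cells bearing transiently transfected cis-promoter reporters were exposed 24 h; transcripts detected via RT-PCR and capillary electrophoresis.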

The nature of assay [11]: ATG_GLI_CIS: Attagene CIS-FACTORIAL HepG2 Assay for human Zinc Finger Protein GLI1 (AID 2282945). As to conditions: HepG2, Attagene cis-factorial reporter mRNA, GLI element; actives raise or lower the signal. The essentials:
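HepG2 cells transiently transfected with cis-promoter multiplexed reporter units report endogenous transcription factor activity. After 24 h chemical exposure, reporter mRNA was quantified by RT-PCR, 6-FAM labelling, HpaI digestion and capillary electrophoresis, with bidirectional fitting against DMSO.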

Assay [12] is described as follows: ATG_GRE_CIS: Attagene CIS-FACTORIAL HepG2 Assay for human Glucocorticoid Response Elements (GRE) (AID 2282947). As to conditions: HepG2 GRE cis-reporter, Attagene multiplex mRNA; actives raise or lower the signal. The essentials:
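Following 24 h chemical exposure of transiently transfected HepG2 cells, total RNA was reverse-transcribed and reporter cDNA amplified, fluorescently labelled and sized by capillary electrophoresis. Signal gain or loss was fitted relative to DMSO vehicle.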

The nature of assay [13]: ATG_ISRE_CIS: Attagene CIS-FACTORIAL HepG2 Assay for human Interferon Regulatory Factor 1 (IRF1) binding to an Interferon-Stimulated Response Element (ISRE) (AID 2282948). As to conditions: HepG2 ISRE cis-reporter (Attagene), mRNA transcription readout; actives raise or lower the signal. The procedure, abridged:
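Cell-based cis-reporter assay; HepG2; 24 h exposure; reporter mRNA by RT-PCR plus capillary electrophoresis fluorescence; activity in either direction scored relative to DMSO.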

The nature of assay [14]: ATG_M_32_CIS: Attagene CIS-FACTORIAL HepG2 Assay for M32 Transcription Factor (Internal Marker) (AID 2282949).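 Further: background control marker of the multiplexed CIS panel rather than a real target.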 As to conditions: HepG2 Attagene cis-factorial M32 reporter, mRNA; actives raise or lower the signal. The procedure, abridged:
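HepG2 cells transiently transfected with multiplexed cis-regulated reporter units, dosed 24 h. Reporter mRNA quantified by RT-PCR, 6-FAM labelling, HpaI digestion and capillary electrophoresis; bidirectional fit vs DMSO.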

The nature of assay [15]: ATG_M_06_CIS: Attagene CIS-FACTORIAL HepG2 Assay for M06 Transcription Factor (Internal Marker) (AID 2282950). The note with it: HepG2 Attagene CIS-FACTORIAL M06 internal marker reporter; actives raise or lower the signal. The procedure, abridged:
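Fluorescence-labelled RT-PCR products from cis-promoter reporter units, cut with HpaI and resolved by capillary electrophoresis, give the signal. Cells are human HepG2, dosed for 24 h. Serves as background control, fitted relative to DMSO.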

In assay [16] the target is Hypoxia-inducible factor 1-alpha (Homo sapiens) (UniProt Q16665). Kind of assay: ATG_HIF1a_CIS: Attagene CIS-FACTORIAL HepG2 Assay for human Hypoxia Inducible Factor 1 (HIF1A) (AID 2282951). The note with it: HepG2 Attagene cis-factorial HIF1a reporter transcription; actives raise or lower the signal. The essentials:
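After 24 h chemical exposure of reporter-transfected HepG2 cells, reporter cDNA was PCR-amplified, labelled by 6-FAM primer extension (2 min 95 C, 20 s 68 C, 10 min 72 C), HpaI-cut (2 h, 37 C) and analysed by CE.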

In assay [17] the target is Hepatocyte nuclear factor 6 (Homo sapiens) (UniProt Q9UBC0). Kind of assay: ATG_HNF6_CIS: Attagene CIS-FACTORIAL HepG2 Assay for human Hepatocyte Nuclear Factor 6 (HNF6) (AID 2282952). As to conditions: HepG2 Attagene cis-factorial HNF6 reporter transcription; actives raise or lower the signal. The essentials: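 HepG2 cells transiently transfected with cis-element-driven multiple reporter transcription units, dosed 24 h; reporter mRNA quantified by RT-PCR, FAM primer extension, HpaI digestion and capillary electrophoresis; bidirectional fit versus DMSO baseline.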

Assay [18] deals with Heat shock factor protein 1 (Homo sapiens) (UniProt Q00613). Kind of assay: ATG_HSE_CIS: Attagene CIS-FACTORIAL HepG2 Assay for human Heat Shock Transcription Factor 1 (HSE) (AID 2282953). The note with it: HepG2 HSE cis-reporter, Attagene RNA transcription; actives raise or lower the signal. The procedure, abridged:
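After a 24 h incubation with test chemical, transfected HepG2 cells were harvested for RNA; reporter transcripts were measured by RT-PCR and capillary electrophoresis. Values reflect gain or loss of signal relative to DMSO.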

Assay [19] in a line: ATG_MRE_CIS: Attagene CIS-FACTORIAL HepG2 Assay for human Metal Responsive Element (MRE) (AID 2282954). The note with it: HepG2 MRE cis-reporter transcription, Attagene multiplex; actives raise or lower the signal. The essentials: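 Step one: transfect HepG2 with cis-regulated reporter units. Step two: dose 24 h. Step three: isolate RNA, RT-PCR, 6-FAM label, HpaI digest, capillary electrophoresis. Fit bidirectionally to DMSO.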

Assay [20] concerns the target Bile acid receptor (Homo sapiens) (UniProt Q96RI1). Kind of assay: ATG_IR1_CIS: Attagene CIS-FACTORIAL HepG2 Assay for human Nuclear Receptor Subfamily 1 Group H Member 4 (NR1H4), IR1 submotif (AID 2282946). The note with it: IR1 reporter transcription, actives raise or lower the signal. The procedure, abridged:
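Transient MRTU transfection, HepG2; 24 h dosing; RNA → RT-PCR → 6-FAM primer extension → HpaI digest → capillary electrophoresis fluorescence. Gain/loss of signal fitted relative to DMSO.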

Chain of Heat shock factor protein 1 (Homo sapiens) (Q00613 whole entry, looked up): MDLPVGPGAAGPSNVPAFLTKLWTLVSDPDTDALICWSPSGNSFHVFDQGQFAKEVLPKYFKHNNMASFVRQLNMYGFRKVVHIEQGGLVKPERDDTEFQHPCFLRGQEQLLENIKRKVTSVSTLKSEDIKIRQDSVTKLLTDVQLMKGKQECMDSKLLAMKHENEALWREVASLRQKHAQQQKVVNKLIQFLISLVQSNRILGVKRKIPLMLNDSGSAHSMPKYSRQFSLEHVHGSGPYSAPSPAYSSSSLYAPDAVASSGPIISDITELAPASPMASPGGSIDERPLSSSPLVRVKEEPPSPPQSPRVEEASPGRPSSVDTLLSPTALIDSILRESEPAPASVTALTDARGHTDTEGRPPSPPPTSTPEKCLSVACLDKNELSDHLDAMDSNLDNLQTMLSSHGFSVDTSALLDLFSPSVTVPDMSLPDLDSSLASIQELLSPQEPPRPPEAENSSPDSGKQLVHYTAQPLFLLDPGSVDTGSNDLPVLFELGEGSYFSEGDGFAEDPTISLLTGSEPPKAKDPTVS
Chain of Hypoxia-inducible factor 1-alpha (Homo sapiens) (Q16665 whole entry, looked up): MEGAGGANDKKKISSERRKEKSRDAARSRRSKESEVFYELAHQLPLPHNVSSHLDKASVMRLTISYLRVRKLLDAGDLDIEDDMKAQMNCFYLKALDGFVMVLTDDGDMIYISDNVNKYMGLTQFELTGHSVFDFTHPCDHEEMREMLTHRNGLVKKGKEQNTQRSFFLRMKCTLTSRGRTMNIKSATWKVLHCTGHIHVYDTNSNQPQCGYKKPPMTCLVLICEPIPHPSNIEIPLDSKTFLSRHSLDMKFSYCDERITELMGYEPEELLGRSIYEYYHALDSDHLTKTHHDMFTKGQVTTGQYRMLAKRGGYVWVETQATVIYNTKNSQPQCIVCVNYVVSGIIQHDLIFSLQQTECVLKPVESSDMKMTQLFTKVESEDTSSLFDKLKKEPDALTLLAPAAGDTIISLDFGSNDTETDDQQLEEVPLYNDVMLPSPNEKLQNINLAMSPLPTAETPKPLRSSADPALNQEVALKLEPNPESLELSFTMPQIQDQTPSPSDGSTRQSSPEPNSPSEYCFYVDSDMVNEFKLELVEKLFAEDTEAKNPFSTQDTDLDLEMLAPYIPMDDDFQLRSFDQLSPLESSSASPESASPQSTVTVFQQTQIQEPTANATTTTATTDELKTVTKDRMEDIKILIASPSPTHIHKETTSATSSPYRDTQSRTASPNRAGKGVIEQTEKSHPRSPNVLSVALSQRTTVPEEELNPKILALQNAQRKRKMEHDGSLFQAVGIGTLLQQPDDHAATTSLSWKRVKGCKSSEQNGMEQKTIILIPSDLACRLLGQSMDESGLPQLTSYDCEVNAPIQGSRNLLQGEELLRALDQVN
Chain of Hepatocyte nuclear factor 6 (Homo sapiens) (Q9UBC0 whole entry, looked up): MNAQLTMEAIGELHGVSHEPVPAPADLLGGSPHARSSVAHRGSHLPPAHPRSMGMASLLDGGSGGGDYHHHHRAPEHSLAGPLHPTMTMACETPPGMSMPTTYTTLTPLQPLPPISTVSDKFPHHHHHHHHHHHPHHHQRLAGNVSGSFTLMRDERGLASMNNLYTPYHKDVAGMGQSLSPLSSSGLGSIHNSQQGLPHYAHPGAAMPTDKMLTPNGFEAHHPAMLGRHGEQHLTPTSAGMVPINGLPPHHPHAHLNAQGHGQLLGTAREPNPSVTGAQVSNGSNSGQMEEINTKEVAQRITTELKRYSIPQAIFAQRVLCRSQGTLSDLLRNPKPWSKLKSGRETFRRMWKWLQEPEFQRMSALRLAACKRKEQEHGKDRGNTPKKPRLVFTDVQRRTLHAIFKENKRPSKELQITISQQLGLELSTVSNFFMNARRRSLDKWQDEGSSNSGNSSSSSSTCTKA
Chain of Transcription factor E2F1 (Homo sapiens) (Q01094 whole entry, looked up): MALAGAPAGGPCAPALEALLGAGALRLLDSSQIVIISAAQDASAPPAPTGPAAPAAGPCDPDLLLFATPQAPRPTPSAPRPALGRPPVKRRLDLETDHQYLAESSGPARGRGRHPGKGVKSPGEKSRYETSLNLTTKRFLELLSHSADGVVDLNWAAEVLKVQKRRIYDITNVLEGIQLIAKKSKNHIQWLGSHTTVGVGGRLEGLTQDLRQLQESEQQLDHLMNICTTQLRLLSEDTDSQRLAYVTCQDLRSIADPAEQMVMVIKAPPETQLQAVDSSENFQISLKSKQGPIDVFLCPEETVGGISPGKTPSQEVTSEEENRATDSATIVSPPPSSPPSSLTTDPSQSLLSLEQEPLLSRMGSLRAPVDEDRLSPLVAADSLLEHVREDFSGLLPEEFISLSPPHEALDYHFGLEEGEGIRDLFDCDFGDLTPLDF
Chain of Bile acid receptor (Homo sapiens) (Q96RI1 whole entry, looked up): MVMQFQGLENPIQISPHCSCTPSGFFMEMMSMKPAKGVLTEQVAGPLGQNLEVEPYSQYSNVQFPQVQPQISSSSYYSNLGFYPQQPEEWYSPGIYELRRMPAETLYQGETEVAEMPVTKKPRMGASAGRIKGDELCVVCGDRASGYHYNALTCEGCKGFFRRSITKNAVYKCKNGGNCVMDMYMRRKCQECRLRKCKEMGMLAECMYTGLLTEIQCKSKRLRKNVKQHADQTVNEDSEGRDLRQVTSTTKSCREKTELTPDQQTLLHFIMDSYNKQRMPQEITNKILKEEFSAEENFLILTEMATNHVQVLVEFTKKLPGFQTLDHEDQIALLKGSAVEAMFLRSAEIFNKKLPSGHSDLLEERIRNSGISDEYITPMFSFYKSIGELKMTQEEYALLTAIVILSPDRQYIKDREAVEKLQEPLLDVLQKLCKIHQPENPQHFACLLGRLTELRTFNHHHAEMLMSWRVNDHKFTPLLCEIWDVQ
Chain of Hepatocyte nuclear factor 3-beta (Homo sapiens) (Q9Y261 whole entry, looked up): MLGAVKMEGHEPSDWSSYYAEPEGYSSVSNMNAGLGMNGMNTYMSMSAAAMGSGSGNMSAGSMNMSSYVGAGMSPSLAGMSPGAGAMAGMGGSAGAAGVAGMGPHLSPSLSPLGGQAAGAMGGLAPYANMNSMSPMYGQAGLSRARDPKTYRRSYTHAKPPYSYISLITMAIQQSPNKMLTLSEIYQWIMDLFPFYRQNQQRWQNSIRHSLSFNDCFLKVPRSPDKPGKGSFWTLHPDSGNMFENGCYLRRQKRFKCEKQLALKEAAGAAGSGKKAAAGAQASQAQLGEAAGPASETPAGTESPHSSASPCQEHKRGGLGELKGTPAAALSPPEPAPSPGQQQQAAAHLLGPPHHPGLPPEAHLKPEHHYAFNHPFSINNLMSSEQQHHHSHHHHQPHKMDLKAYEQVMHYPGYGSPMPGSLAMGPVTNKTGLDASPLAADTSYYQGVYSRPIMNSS

Consider `CC(C)c1ccc(O)c(C(C)C)c1`, for which the result in [1], in [2], in assay [3], in assay [4], in assay [5] and in [7] was inactive. For the same compound, the call in assay [8], in assay [9], in assay [10], in assay [11], in [12] and in [13] was inactive. Moreover, the compound was classed as inactive in assay [14], in assay [15], in assay [16], in [17], in assay [18] and in assay [19]. Moreover, the AC50 in [6] was 41.2 µM (active).
Consider `O=C(Nc1ccccc1)c1cc(Cl)ccc1O`, for which the result in assay [1], in [2], in assay [3], in assay [5], in assay [6] and in assay [8] was inactive. Further, the compound was called inactive in [10], in assay [11], in assay [20], in assay [13], in assay [15] and in assay [16]. For the same compound, in assay [17], the compound was called inactive. For the same compound, the half-maximal activity concentration (AC50) is 6.36 µM (active) in [4]; 19.8 µM (active) in [7]; 100 µM (active) in [9]; 2.93 µM (active) in assay [18]; 23.9 µM (active) in [19].
As for `C=C(C)C(=O)OCC(O)COc1ccc(C(C)(C)c2ccc(OCC(O)COC(=O)C(=C)C)cc2)cc1` (centres undefined), the call in [1], in assay [2], in assay [3], in [5], in [6] and in assay [8] was inactive. The call in [9], in assay [11], in assay [20], in assay [14], in [15] and in [17] was inactive. Also, the AC50 in assay [4] is 39.8 µM (active); in [7], 100 µM (active); in assay [10], 166 µM (active); in [16], 31.1 µM (active); in assay [18], 46.9 µM (active); in assay [19], 52.7 µM (active).
For the compound `O=C(O)CCC(=O)O`, the compound was called inactive in assay [1], in assay [2], in [3], in assay [4], in assay [5] and in assay [6]. The compound was called inactive in [7], in assay [8], in [9], in assay [10], in assay [11] and in [20]. Further, the call in assay [13], in assay [14], in [15], in [16], in assay [17] and in [18] was inactive. Also, the call in assay [19] was inactive.
